Source: the supplement of paper PMC6555819

What follows are sequences tested on VDR:RXRa (NR concentration 270 nM, RXRa partner concentration 90 nM) (assay: PBM binding z-score (relative to random genomic background probes); higher = stronger binding; sequences stand for … in GC…GCGATTGACAGCGTAGAATGAAGG).
Description: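 Protein-binding microarray (Agilent 4x180K custom design, double-stranded 60-nt probes: 5' GC cap, 34-nt variable region, 24-nt constant primer region; full probe sequence given). Purified or IVT nuclear receptor:RXRα heterodimers (3:1 NR:RXRα, mostly 270:90 nM) or homodimers were incubated for 1 h in PBS with 2% milk and no ligand, then detected with Alexa488 antibodies. Fluorescence from o1-orientation probes (~5 replicates averaged) was converted to z-scores against 500 random hg19 background probes. Variable regions are seed direct-repeat (DR0–DR5) sites, all their single-nucleotide variants and half-site ablations.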

Row | Sequence | PBM binding z-score
1 | TTACAAAGGTGAAGGTCGTTGATCCCTCTGTAGA | 2.19
2 | TAGCCTAGGTCATTGGGCCAGTCTAGTACGCATC | 1.98
3 | GGAACGAGGGCAAGTTGACAGCAGAGTTTGATGG | 0.799
4 | CGTCCAAGGTCAGAGAGGTCAGGGAATGCCGAGT | 7.31
5 | GCTGCTGGGTCAACTGATGGTCAGCTAAAGCTCG | 1.82
6 | TCTAGCAGGCCAGTGGGTCACTCAAGAGGTACGG | 0.297
7 | CGTCCAAGCTCAGAGAGGTCAGTGAATGCCGAGT | 2.2
8 | CCTGCTAGGTTATGGTCAGCTAATCTACAGTATG | -0.216
9 | TCTATTAGTGGAAGGGCAACCGACGAGTCCGTTT | 0.969
10 | CCAGACAGGTGAAAGATAACTCAGTCTGGTACGC | 0.17
11 | AGAATGACGTTATTAAGATCAGGGAATTGCGGTC | -0.00436
12 | ATATGTAGGTTAAGGGTGATTCAGGTTGGTTCGC | 1.68
13 | TCTATTAGTTGAAGGGCAACCGTCGAGTCCGTTT | 0.884
14 | AGCATGAGGTTAAGATCAGGGAAACAGAATACAT | 1.36
15 | AGAATGTGGTTAAGATCAGGGAAACAGAATACAT | -0.0223
16 | CAAACTAGGTCACCGGAAGGTCAAAGACCGCATG | 5.76
17 | TCGAGTAGGTTAGTCGGGGCATTCAACCAACATA | 2.31
18 | GCGACTGGGGCTAAGCAGGTTACCATAAGGTTGG | -0.0992
19 | CCGAGTAGGTTCTGGGGCATTCAGGCAACGGTGA | -0.552
20 | TCAGACAGGTGAAGGTGACTCAGGTACGCAGTCG | 1.04

Row | Sequence | PBM binding z-score
21 | TTAGCAAGGTGAAGGTCGTTGATCCCTCTGTAGA | 0.964
22 | AGGCAAAGTTCAGGACGAGGTAACGTAAAGCACG | 2.67
23 | GGAACGAGCGCAAGTTGATAGCAGAGTTTGATGG | -0.693
24 | CCTACTGGGCCAAAAAGGTCAATGATGCCGATAA | 4.18
25 | ATCTCTAGGTAAAGATAGTTCAGTGAATGCAAAT | 0.815
26 | TCGAGTAGGTTAGTCGGGGCAGTCAGCCAACATA | 0.666
27 | TTACCAAGGTGAAGGTCATTGATCCCTCTGTAGA | 3.43
28 | AGTCAAAGTTCAGGACGTGGTAACGTAAAGCACG | 2.12
29 | CCTACTGGGCCAAAAAGGTCATCGATGCCGATAA | 4.79
30 | TCGAGTAGGTTAGTCGGGGCATTGAGCCAACATA | 1.89
31 | GCAGACAGGTGAAACGCAGGTAATTCAGGGTGGC | -0.324
32 | CCGACTGGGGCAGAAATGTTACCATACCATCCGG | -0.557
33 | TCTTCTAGATCAACAGGAGGTTAAGAAAGATCGA | 0.728
34 | TCTGTTAGGTCAGTTGGTCAGCTAACGAGCTGCC | 0.897
35 | CAAACTAGGTCACTGGAAGGTCAAAGTCCGCATG | 5.33
36 | ACTATTAGTTGACCTAGGGCAACCGATACGACGC | 1.96
37 | ACTAGTTGGTCAGCTGAAGTCACACACAATTCGG | -0.103
38 | CGAACTAGGTCATTGACAGAACAGTGAATAGTAA | 1.97
39 | CCAGACAGGTCAAAGGTAACTCAGTCTGGTACGC | 3.86
40 | CCTAGCCGGCCAGGGTCACTCAAGCATTTCGCTT | 2.37
